The text below walks through data of PubChem BioAssay (NCATS).

Inconclusive results are not listed. Where a call stands in place of a potency, no number is given. A number with no mark means an inactive call. Active and inactive are the calls of the source. Calls come from the whole dose curve.

The test can be described thus: Cytotoxicity counterscreen for inhibitors of SARS-CoV-2 cell entry (AID 1645845). Note: nearly all actives have a fitted effect of over 50% in size. To be noted: cell viability (SARS-CoV-2 entry assay cells); series mostly up to 57.1 µM; activity change, negative = cytotoxicity: at the top concentration. In outline:
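HEK293-ACE2 cells (Expi293F stably expressing human ACE2) seeded overnight, then compound for 1 h plus 48 h at 37C. Viability as ATP content by luminescence; normalized to wells with cells and media-only wells.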
For orientation: A counterscreen serves to expose hits that act by an unwanted route or on another target.
Consider `CN(C)C(=O)Oc1cccc([N+](C)(C)C)c1`, for which the compound was classed as inactive.

Take `CCC(=O)O[C@]1(C(=O)CCl)[C@@H](C)C[C@H]2[C@@H]3CCC4=CC(=O)C=C[C@]4(C)[C@@]3(F)[C@@H](O)C[C@@]21C`: the Potency result was “inactive”.

On to `CCCCNc1cc(C(=O)O)cc(S(N)(=O)=O)c1Oc1ccccc1`, for which the Potency result is “inactive”.

As to `CCCN(CCC)C(=O)C(CCC(=O)O)NC(=O)c1ccccc1` (configuration not stated), the Potency entry was “inactive”.

`C#C[C@]1(O)CC[C@H]2[C@@H]3[C@H](C)CC4=C(CCC(=O)C4)[C@H]3CC[C@@]21C`: the Potency result is “inactive”.

`O=C1OC2(c3ccc(O)cc3Oc3cc(O)ccc32)c2ccccc21`: the “activity change, negative = cytotoxicity” value is 4.87%.

Consider `CCOC(=O)c1c(N)sc2c1CCN(Cc1ccccc1)C2`, for which the “activity change, negative = cytotoxicity” value is -14.6%.

For `CCOC(=O)[C@H](CCc1ccccc1)N[C@H]1CS[C@H](c2cccs2)CN(CC(=O)O)C1=O`, the Potency entry is “inactive”.

On to `CCCc1cc(C(N)=S)ccn1`, for which the Potency result was “inactive”.

Consider `NC(N)=NCCC[C@H](N)C(=O)O`, for which the outcome is “inactive [at 5.25 µM]”.

With `C[C@H]1C[C@H]2[C@@H]3CCC4=CC(=O)C=C[C@]4(C)[C@H]3C(=O)C[C@]2(C)[C@@]1(O)C(=O)CO`, the Potency entry was “inactive”.

For the compound `C[C@]12CCC(=O)C=C1CC[C@@H]1[C@@H]2[C@@H](O)C[C@@]2(C)[C@H]1CC[C@]2(O)C(=O)CO`, the Potency result was “inactive”.

Turning to `Cc1cc(C(C)(C)C)cc(C)c1CC1=NCCN1`, the Potency result is “inactive”.

Take `O=S(=O)(c1cccc2cnccc12)N1CCCNCC1`: the Potency entry is “inactive”.

In the case of `Cc1cccc(N(C)C(=S)Oc2ccc3ccccc3c2)c1`, the Potency entry was “inactive”.

For `Oc1cc(O)c2c(c1)O[C@H](c1ccc(O)c(O)c1)[C@H](O)C2`, the compound was classed as inactive.

With `CCN1CCN(c2cc(-c3ccc(F)cc3)c3c(n2)CCCCCC3)CC1`, the “outcome” value is “inactive [at 27.1 µM]”.
